Measurements reported in PubChem BioAssay AID504652 (National Center for Advancing Translational Sciences (NCATS), 2011).
Values joined by “and” are separate entries in the source; they are usually repeats but may differ in a detail not shown here. Identical values can stand only once. Hit rate of the full screen: of about 360,000 compounds, about 11,000 (3.1%) were called active. Cut-off read from the data, not from the text of the source: active = activity change below about -30%; inactive = the rest. Only a selection was taken, and actives are over-represented in it overall. A structure can be active in one record and inactive in another.

These molecules were tested against D(1A) dopamine receptor (Homo sapiens) (UniProt P21728) (assay: Antagonist of Human D 1 Dopamine Receptor: qHTS). Conditions: HEK293 TREx D1 cells, calcium flux, dopamine EC80; at 10 µM; stronger effect = lower value.
Sequence of D(1A) dopamine receptor (Homo sapiens) (P21728 whole entry, looked up): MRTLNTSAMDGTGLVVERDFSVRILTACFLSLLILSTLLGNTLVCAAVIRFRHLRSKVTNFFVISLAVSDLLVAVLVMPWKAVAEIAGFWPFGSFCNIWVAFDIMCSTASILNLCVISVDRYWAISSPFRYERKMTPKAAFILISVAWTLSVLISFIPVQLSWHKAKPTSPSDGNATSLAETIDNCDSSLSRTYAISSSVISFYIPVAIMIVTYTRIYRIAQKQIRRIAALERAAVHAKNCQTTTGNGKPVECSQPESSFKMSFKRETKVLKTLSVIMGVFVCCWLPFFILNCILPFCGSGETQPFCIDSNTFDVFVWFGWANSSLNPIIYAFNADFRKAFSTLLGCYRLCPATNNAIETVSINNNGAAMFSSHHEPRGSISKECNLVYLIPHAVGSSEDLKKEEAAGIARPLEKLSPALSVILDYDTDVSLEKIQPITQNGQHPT
Method in brief: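 Using tetracycline-induced force-coupled D1 Hek293 cells and a calcium dye, signals were followed for 180 s after compound, then for 180 s after EC80 dopamine, to detect inhibitors.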
% is set by controls: 0 for no effect and ±100 for the full control effect.

Activity change, negative = inhibition, -25.8% (inactive) and -41.5% (active):
CCc1nn(CCCN2CCN(c3cccc(Cl)c3)CC2)c(=O)n1CCOc1ccccc1

Activity change, negative = inhibition, active:
COC(=O)c1sccc1NN1C(=O)c2ccccc2C1=O -47.9%, Cn1nnnc1SCCNCc1ccc(Cl)c(Cl)c1 -61.6%, Cn1cccc1/C=C1\SC(=S)N(NC(=O)c2ccc(Cl)cc2)C1=O -34%, O=C(Nc1nc2ccc(S(=O)(=O)N3CCCC3)cc2s1)C1CCCO1 (stereo unspecified) -41.4%, COc1ccc(/C(O)=C2/C(=O)C(=O)N(CCCN(C)C)C2c2ccccc2)cc1OC (stereo unspecified) -33.2%, O=S(=O)(c1ccc(SCc2ccc(Br)cc2)nc1)N1CCOCC1 -43.1%, CCOC(=O)c1nnn2c1nc(N1CCN(c3ccccc3)CC1)c1ccccc12 -35.4%, O=C(CCl)Nc1ccc(Sc2ccc(NC(=O)CCl)cc2)cc1 -33.1%, O=C(Nc1cccc([N+](=O)[O-])c1)Nn1cnnc1 -44.2%, COC(=O)CCc1sc(Nc2ccc(Br)cc2)nc1-c1ccc(OC)cc1 -33.1%, CCN(CC)CCC(c1ccc2c(c1)OCO2)c1c(OC)cc(OC)c2c(-c3ccccc3)cc(=O)oc12 (stereo unspecified) -32.2%, Cc1ccc(S(=O)(=O)NCCC(=O)NCc2ccc(Cl)cc2)cc1C -35.7%, Cc1ccccc1C(=O)N1CCN(c2ccc(NC(=O)c3cccs3)cc2)CC1 -61.2%, CC(=O)Cn1cnc2c(cnn2-c2ccccc2)c1=O -39.3%

Activity change, negative = inhibition, inactive:
COc1ccc(Cn2ccn(CC(=O)Nc3cc(C)ccc3C)c(=O)c2=O)cc1 10.1%, Cc1ccc(CSc2nc3ccsc3c(=O)n2CCC(C)C)cc1 13.8%, CN(Cc1ccccc1)c1ncnc2onc(-c3ccc(F)cc3)c12 -1.84%, COc1ccc(C(C[N+](=O)[O-])n2nc(C)cc2C)cc1 (stereo unspecified) 13.7%, COc1cn(CC(=O)Nc2cccc(C)c2C)c(CN2CCCCC2)cc1=O -18.9%, Cc1nn(-c2nc(-c3ccccc3)cc(C(F)(F)F)n2)c(C)c1Cl 5.82%, CC(NC(=O)c1cc(=O)[nH]c2ccccc12)c1ccc(F)cc1F (stereo unspecified) -0.391%, Cc1ccc2nc(SCC(=O)NC3CCCC3)[nH]c2c1 1.64%, COc1ccc(CS(=O)/C(Cl)=C(/Cl)C(=O)Nc2ccc(OC)nc2)cc1 (stereo unspecified) -16.1%, COc1ccc(-c2cn3nc(N4CCC(C(=O)Nc5cccc(C)c5C)CC4)sc3n2)cc1 -7.07%, Fc1cccc(-n2ncc3c2ncn2nc(-c4ccccc4Cl)nc32)c1 -8.03%, CCN(CC)c1ccc(NS(=O)(=O)c2cc(-c3cc(C)no3)ccc2C)c(C)c1 -8.08%, CC(=O)c1ccc(NC(=O)c2ccc(-n3cncn3)c([N+](=O)[O-])c2)cc1 2.28%, Cc1cc(F)ccc1NC1(c2ccccc2)C(=O)c2ccccc2C1=O -5.68%, COc1cccc(-c2cccc(NC(=O)C3CCN(C4CCC4)CC3)c2)c1 30.7%, CCOC(=O)c1cc(-c2ccccc2)n(-c2cccc(C(=O)Nc3cc(OC)cc(OC)c3)c2)c1C -24.9%, O=C(NC1CCCCC1)c1ccc2c(c1)N(Cc1ccc(Cl)cc1)C(=O)c1ccccc1S2=O (stereo unspecified) -15.6%, COc1ccccc1-c1cc(C(F)(F)F)nc(S(=O)(=O)CCCC(=O)Nc2cc(C)ccc2O)n1 -0.269%, N#Cc1c(C(F)(F)F)cc(-c2ccccc2)nc1SCC(=O)N1CCOCC1 7.61%, Cc1cccc(N2CCN(c3ccc(C(=O)O)cc3NC(=O)c3ccccc3F)CC2C)c1 (stereo unspecified) 20.1%, COc1ccc(Cc2nc3ccc(C(=O)NCc4ccccc4Cl)cc3o2)cc1 -19.1%, COc1cccc(CNCCSc2nnnn2C)c1OCc1ccccc1Cl -5.2%, O=C(c1ccc2c(c1)N(Cc1ccccc1)C(=O)c1ccccc1S2(=O)=O)N1CCCC1 1.23%, CN(C)S(=O)(=O)c1cccc(NC(=O)Cc2ccsc2)c1 -5.36%, CC1Sc2ccc(S(=O)(=O)CCC(=O)NCc3ccccc3Cl)cc2NC1=O (stereo unspecified) -9.63%, O=C(CC1Oc2ccc(Cl)cc2NC1=O)NCc1ccccc1 (stereo unspecified) -13.4%, CCCCOc1ccc(NC(=O)c2cc3c(n(-c4ccc(Cl)cc4)c2=O)CCCC3=O)cc1 1.15%, COc1ccc(N2CCN(S(=O)(=O)c3ccc(-c4coc(C)n4)cc3)CC2)cc1 3.09%, CCN1CCN(CCCNC(=O)c2ccc3c(c2)sc2nc(-c4ccc(OC)cc4)cn23)CC1 -14.6%, CCNC(=O)N1CCNC(=O)C1CC(=O)Nc1ccc(C(=O)OCC)cc1 (stereo unspecified) 11.7%, O=C(c1ccc(Br)o1)N1CCN(CCOc2ccccc2)CC1 3.56%, N#CC(C(=O)c1ccc(S(=O)(=O)N2CCCCCC2)cc1)c1nc2ccccc2[nH]1 (stereo unspecified) -22.2%, COC(=O)c1ccc(NC(=O)c2cc(S(=O)(=O)N3CCC(C)CC3)cn2C)cc1 -19.2%, Cc1c(C(=O)N2CCCC2)oc2c1-c1nn(CC(=O)NCc3ccc(OC(C)C)cc3)cc1CC2 -7.55%, CCC(NC(=O)c1cc(COc2ccc(F)c(F)c2)on1)c1ccncc1 (stereo unspecified) -27.1%, Cc1ccc(CCNC(=O)c2ccc(CNS(=O)(=O)c3ccc(C)cc3)cc2)cc1 -6.27%, Cc1cccc(OCC(O)Cn2c(=N)n(CCN3CCOCC3)c3ccccc32)c1 (stereo unspecified) -8.76%, CCc1ccc(N(CC)C(=O)CCn2cnc3onc(-c4ccc(F)cc4)c3c2=O)cc1 -6.1%, CCN(c1ncnc2c1cnn2-c1ccc(C)cc1)C1CCCCC1 13.5%, COc1ccc(N(C)C(=O)C2CCN(S(=O)(=O)c3cc(Br)cc4c3N(C(C)=O)CC4)CC2)cc1 6.85%, COc1cccc(-c2ccc(SCC(=O)N3CCN(c4ccccc4)CC3)nn2)c1 3.13%, COc1cccc(NC(=O)CSc2cc(=O)n(C)c3ccc(Cl)cc23)c1 -17.9%, Cc1cc(OCCN2CCCC2)cc(C(C)C)c1 -2.52%, CC(C)CCN(C(=O)Nc1ccc(Cl)c(Cl)c1)C(C)c1cccs1 (stereo unspecified) -22.4%, N#Cc1nc(/C=C/c2ccc(F)cc2)oc1NC1CCCCC1 -1.82%, O=C(Nc1ccc(N2CCN(C(=O)c3cccs3)CC2)cc1)c1cccnc1Cl 2.63%, Cc1ccc(NC(=O)OCCNC(=O)c2ccncc2)cc1 -26.6%, CCCc1nn2c(=O)cc(COC(=O)c3ccc(NC(=O)COc4ccc(F)cc4)cc3)nc2s1 -16.4%, CCOc1ccccc1NC(=O)C1CCCN(S(=O)(=O)c2cn(C)cn2)C1 (stereo unspecified) -15.7%, CCOc1cccc(SCc2noc(C(=O)NC(C)C)c2C(=O)O)c1 3.21%, COc1ccccc1NC(=O)c1cc(C2CC2)nc2c1c(C)nn2-c1ccc(C)cc1 3.81%, O=C(/C=C/c1ccccc1)Nc1cc(-c2nc3cc(Cl)ccc3o2)ccc1Cl -9.92%, COc1cc2nc(SCC(=O)Nc3ccccc3F)n3nc(-c4ccccc4)nc3c2cc1OC -6.83%, CN1CCN(S(=O)(=O)c2cccc(C(=O)N3CCc4ccccc43)c2)CC1 -0.291%, CCc1ccc(NC(=O)c2sc3nc4c(cc3c2N)CN(CC)CC4)cc1 -15.6%, NC(=O)c1ccc(NC(=O)COC(=O)c2ccc([N+](=O)[O-])cc2)cc1 1.67%, COc1ccc(N2CCN(C3=NS(=O)(=O)C(c4cccc(Br)c4)=C3C)CC2)cc1 -8.66%, C=C1c2c(Cl)ccc(O)c2C(O)=C2C(=O)[C@]3(O)C(O)=C(C(N)=O)C(=O)[C@@H](N(C)C)[C@@H]3[C@@H](O)C12 (stereo partly specified) -4.29%, Cc1ccccc1NC(=O)Cc1nc(COC(=O)c2cccnc2Cl)cs1 -12%, CNC(=O)c1ccc(-c2nc(CN3CCc4ccccc43)c(C)o2)cc1 6.56%, CCC(=O)N1CCc2cc(CNC(=O)Nc3ccccc3Cl)ccc21 8.55%, O=C(CSc1nnc(-c2ccc(NS(=O)(=O)c3ccccc3)cc2)o1)NCC1CCCO1 (stereo unspecified) -3.8%, O=C(Nc1ccc2nc(SCC(=O)N3CCCc4ccccc43)sc2c1)c1ccc(F)cc1 -9.64%, CCc1ccc(S(=O)(=O)c2nnn3c2nc(N2CCN(CC)CC2)c2sccc23)cc1 8.88%, Cc1cccc(NC(=S)NCCc2ccc(F)cc2)c1C -6.25%, Cc1ccc(NC(=O)NC(C)c2c(-n3cccc3)sc(C)c2C)c(C)c1 (stereo unspecified) -16%, O=C(CC(c1cccs1)N1Cc2ccccc2C1=O)Nc1ccc(F)cc1F (stereo unspecified) 4.94%, O=C(CCn1c(=O)c2ccccc2n(Cc2ccc(Cl)cc2)c1=O)NCc1ccc2c(c1)OCO2 -2.86%, CCN1CCN(Cc2c(O)ccc3oc(C)c(C(=O)Nc4ccc(C)cc4C)c23)CC1 7.06%, CCOC(=O)c1ccc(NC(=O)C2CC(=O)NC(=Nc3ccc(C)c(C)c3)S2)cc1 (stereo unspecified) -1.43%, CC(=O)c1sc(NC(=O)C2=NN(c3ccccc3)C(=O)CC2)nc1C 2.3%
